Here are results for 18 compounds from PubChem BioAssay.

Experiment [1] has as its target Mitogen-activated protein kinase 7 (Homo sapiens) (UniProt Q13164). The experiment is described as follows: Gal4-ERK5 driven luciferase induction – cell-based, HTS, primary screen (AID 1508626;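 active means luciferase signal above three times the same-plate solvent-only control wells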;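 further: luciferase driven by Gal4-ERK5 fusion binding five Gal4 sites before minimal TATA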). The settings on record: HeLa Gal4-ERK5 transactivation, 18 h, at 5 µM, active compounds read high.
The nature of experiment [2]: compounds altering circadian rhythm period length – cell-based, LOPAC library, luminescence reporter (AID 2774).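 Further: values are relative to mean of DMSO wells on each plate.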 As to conditions: circadian reporter cells, at 7 µM, actives lie on both sides.
A short description of experiment [3]: compounds altering viability of human ES cells (AID 493140).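 Further: cells exposed to compounds for four days before counting.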 As to conditions: human embryonic stem cell survival screen; active compounds read high.
The subject of experiment [4] is Hepatitis C virus NS3 helicase. The experiment is described as follows: blockers of NS3h binding to ssDNA – biochemical, fluorescence polarization, LOPAC1280 library, primary screen (AID 687035; in the data active means inhibition above about 37%). The settings on record: Purified HCV NS3 helicase, Cy5-dT15 ssDNA binding fluorescence polarization; active compounds read high; concentration not given here.
The nature of experiment [5]: compounds altering Cy5-DNA-NS3h complex signal – biochemical, LOPAC1280, artefact control for HCV NS3 helicase inhibitor project (AID 687037). As to conditions: Cy5-DNA-NS3h complex fluorescence interference counterscreen. In general terms: The purpose of a counterscreen is to sort out artefacts and off-target activity.
Experiment [6] in a line: blockers of cellular phospholipid synthesis – cell-based, LOPAC library, screen 4, primary screen (AID 1347384). As to conditions: animal cells, phospholipid biosynthesis inhibition screen; at 10 µM.
Experiment [7] in a line: JHH-DIPG-1 glioma cell viability, MIPE5.0 library, CellTiter-Glo luminescence, qHTS (AID 1347067; cut-off not given, nearly all actives have AC50 up to about 26 µM;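 further: cells exposed to compound for 48 hours before readout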). The settings on record: JHH-DIPG-1 glioma viability, CellTiter-Glo ATP luminescence. On the technique in general: In ATP-based viability assays light output follows the ATP content of the culture.
Experiment [8] is described as follows: viability loss in pontine glioma line – cell-based, JHH-DIPG-1, MIPE4.0, CellTiter-Glo, qHTS, dose response (AID 1347062; cut-off not given, nearly all actives have AC50 up to about 27 µM;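 on AC50: cells exposed to compound for two days before readout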). The settings on record: JHH-DIPG-1 viability, CellTiter-Glo ATP luminescence.
Experiment [9] in a line: viability loss in pontine glioma line – cell-based, SU-DIPG-XIII, MIPE5.0, CellTiter-Glo, qHTS, dose response (AID 1347064; cut-off not given, nearly all actives have AC50 up to about 23 µM;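 on AC50: cells exposed to compound for 48 hours before the viability read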). As to conditions: CellTiter-Glo ATP luminescence.
The nature of experiment [10]: viability loss in pontine glioma line – cell-based, SU-DIPG-XXV, MIPE5.0, CellTiter-Glo, qHTS, dose response (AID 1347065; cut-off not given, nearly all actives have AC50 up to about 26 µM;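 further: cells exposed to compound for 48 hours before ATP readout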). The settings on record: CellTiter-Glo ATP luminescence.
The nature of experiment [11]: growth inhibition of DIPG cells – cell-based, MIPE4.0 library, CellTiter-Glo luminescence, qHTS (AID 1347066; cut-off not given, nearly all actives have AC50 up to about 30 µM;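 further: cells exposed to compound for 48 hours before readout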). As to conditions: SU-DIPG-VI viability, CellTiter-Glo ATP luminescence.

SMILES strings stand for the structures. Unmarked numbers belong to inactive results. Results filed as inconclusive are left out. Active and inactive are the calls of the source. Unless noted, how the calls were made is not given here.

Mitogen-activated protein kinase 7 (Homo sapiens), sequence (Q13164 whole entry, looked up, the tested form may be a part): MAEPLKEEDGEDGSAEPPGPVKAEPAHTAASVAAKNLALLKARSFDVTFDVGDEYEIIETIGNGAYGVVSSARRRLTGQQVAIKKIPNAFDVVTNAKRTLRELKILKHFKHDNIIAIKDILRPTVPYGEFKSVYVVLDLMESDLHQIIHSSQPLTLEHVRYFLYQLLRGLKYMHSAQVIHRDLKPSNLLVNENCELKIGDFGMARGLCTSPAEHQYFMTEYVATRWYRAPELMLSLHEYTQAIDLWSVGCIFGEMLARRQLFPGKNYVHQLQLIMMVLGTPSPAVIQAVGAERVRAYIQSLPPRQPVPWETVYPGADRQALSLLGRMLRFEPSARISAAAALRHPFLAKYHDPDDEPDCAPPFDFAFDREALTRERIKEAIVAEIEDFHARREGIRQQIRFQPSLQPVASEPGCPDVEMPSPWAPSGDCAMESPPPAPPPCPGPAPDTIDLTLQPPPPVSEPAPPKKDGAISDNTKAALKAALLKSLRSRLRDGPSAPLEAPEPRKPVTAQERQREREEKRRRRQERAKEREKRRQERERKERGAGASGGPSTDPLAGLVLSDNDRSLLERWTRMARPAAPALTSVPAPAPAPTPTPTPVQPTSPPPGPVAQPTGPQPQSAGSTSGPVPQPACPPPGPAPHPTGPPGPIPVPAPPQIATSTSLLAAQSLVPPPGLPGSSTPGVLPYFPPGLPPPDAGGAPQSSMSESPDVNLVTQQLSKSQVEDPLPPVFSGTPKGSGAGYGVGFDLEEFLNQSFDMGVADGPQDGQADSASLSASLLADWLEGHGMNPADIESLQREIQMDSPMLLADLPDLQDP

As for `NC(=O)C1(N2CCCCC2)CCN(CCCC(=O)c2ccc(F)cc2)CC1`, in [1], the luciferase signal was 52 AU.

`C[N+](C)(C)CCCCCCCCCC[N+](C)(C)C`: the period change in [2] was 0.03 h. Besides, the survival in experiment [3] was 4. Moreover, the inhibition in experiment [4] is 2%. In experiment [5], the fluorescence ratio (interference) is 1. In addition, the call in experiment [6] was inactive. For the same compound, the luciferase signal in [1] was 60 AU.

As to `CC(O)Cn1cnc2c1c(=O)n(C)c(=O)n2C` (configuration not stated), the survival in [3] was 7. In experiment [1], the luciferase signal was 104 AU.

Take `CCCCCCCCCCOc1cc2c(=O)c(C(=O)OCC)c[nH]c2cc1OCC`: the luciferase signal in experiment [1] is 44 AU.

As to `CN(C(=O)c1c(O)c2ccccc2n(C)c1=O)c1ccccc1`, the outcome in [7] was inactive.

As to `CCOC(=O)c1cnc2c(cnn2CC)c1NN=C(C)C`, the period change in experiment [2] was 0.065 h. Further, the inhibition in [4] is -2%. Besides, the fluorescence ratio (interference) in experiment [5] is 1. In experiment [6], the compound was called inactive.

As to `CC(C)C(=O)c1c(C(C)C)nn2ccccc12`, the period change in experiment [2] was -0.095 h. In experiment [4], the inhibition was -1%. Also, the fluorescence ratio (interference) in [5] is 1. Besides, in experiment [6], the call was inactive.

For `CC[C@]1(O)C[C@H]2CN(CCc3c([nH]c4ccccc34)[C@@](C(=O)OC)(c3cc4c(cc3OC)N(C=O)[C@H]3[C@@](O)(C(=O)OC)[C@H](OC(C)=O)[C@]5(CC)C=CCN6CC[C@]43[C@@H]65)C2)C1`, the AC50 is 5.26 nM (active) in experiment [8], 332 nM (active) in experiment [9], 29.5 nM (active) in [10] and 29.5 nM (active) in [7]. For the same compound, the luciferase signal in [1] was 72 AU.

Turning to `C1COC(NC(C2CC2)C2CC2)=N1`, in [2], the period change is 0.03 h. The survival in experiment [3] was 19. Also, the inhibition in experiment [4] is 0%. Further, in experiment [5], the fluorescence ratio (interference) is 1. In addition, the call in experiment [9], in experiment [10], in experiment [11], in experiment [7] and in experiment [6] was inactive.

As to `FC(F)(F)c1ccccc1-n1ccnc1`, in [2], the period change was -0.115 h. The inhibition in experiment [4] is 0%. For the same compound, in experiment [5], the fluorescence ratio (interference) is 1. In addition, the outcome in experiment [6] was inactive.

Consider `CN1CCC[C@@H]1Cc1c[nH]c2ccc(CCS(=O)(=O)c3ccccc3)cc12`, for which the result in [6] was inactive. The luciferase signal in experiment [1] was 48 AU.

Turning to `COCC(=O)O[C@]1(CCN(C)CCCc2nc3ccccc3[nH]2)CCc2cc(F)ccc2[C@@H]1C(C)C`, the period change in experiment [2] is -0.16 h. Moreover, in [4], the inhibition was -2%. In addition, in [5], the fluorescence ratio (interference) was 1. Further, the compound was called inactive in experiment [6].

Take `OC(CN1CCC(Cc2ccc(F)cc2)CC1)c1ccc(Cl)cc1` (configuration not stated): the inhibition in [4] was -3%. In experiment [5], the fluorescence ratio (interference) is 1. For the same compound, the compound was called inactive in [11] and in experiment [6].

For the compound `CC[N+](CC)(CC)CCOc1ccc(/C=C/c2ccccc2)cc1`, the inhibition in experiment [4] was -3%. Moreover, in experiment [5], the fluorescence ratio (interference) was 1. In experiment [6], the compound was called inactive.

Take `CN=C(NC#N)Nc1ccc(C2=NNC(=O)CC2C)cc1` (configuration not stated): the period change in experiment [2] was 0.035 h.

`COC(=O)[C@@H]1CC2=CC(=O)CC[C@]2(C)[C@@]23O[C@@H]2C[C@@]2(C)[C@@H](CC[C@@]24CCC(=O)O4)[C@H]13`: the result in experiment [9], in experiment [11] and in experiment [7] was inactive.

For `Cc1ccc(=O)n(-c2ccccc2)c1`, in experiment [2], the period change was -0.085 h. The inhibition in experiment [4] is -4%. For the same compound, the fluorescence ratio (interference) in [5] is 1. Besides, the compound was called inactive in experiment [6].

As to `Cn1ccc2cc3c(cc21)CCN3C(=O)Nc1cccnc1`, the period change in experiment [2] is 0.355 h. In addition, the inhibition in experiment [4] was -3%. Moreover, the fluorescence ratio (interference) in [5] was 0.9. The compound was classed as inactive in experiment [8], in experiment [9], in [10], in [11], in experiment [7] and in [6].

A word on the inhibition: it is the relative decrease from the control value, in per cent. A word on the AC50: it is the midpoint of the concentration-response curve, whichever way the signal moves.
